# PubChem BioAssay
# Results with a measured potency or affinity are listed apart. Results filed as inconclusive are left out. Active and inactive are the calls of the source.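 Rule for the calls, unless noted: active = falling signal with fitted half-maximal potency no higher than twice the top valid tested dose; inconclusive = poor fit quality, or flat fit spanning -70% to -30%; inactive = potency over limit, rising signal, or flat fit inside 30%.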
# Legend:
# [1] = Cryptococcus neoformans growth inhibition, dose response, Alamar Blue, cherry-picks (AID 686998)
# [2] = HepG2 cell cytotoxicity, dose response, cytotoxicity control, cherry-picks, set 2 (AID 687002;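 active = a dose-response fit showing signal loss, with half-maximal concentration no higher than twice the top tested dose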)
# [3] = HeLa cell cytotoxicity, dose response, cytotoxicity control, ATP luminescence, cherry-pick samples (AID 687004;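 active = a fitted half-maximal concentration no higher than twice the top valid tested dose, with signal falling as cells die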)
# [4] = inducers of Cryptococcus neoformans cell lysis, dose response, AK release luminescence, cherry-picks (AID 687000;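 active = fitted dose curve reaches 40% lysis signal rise at or below the highest valid concentration tested for that sample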;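 note: luminescent detection of adenylate kinase leaking from lysed yeast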)
SMILES,outcome [1],outcome [2],outcome [3],outcome [4]
C[C@H](CO)N1C[C@H](C)[C@H](CN(C)Cc2ccccc2)OCCCC[C@H](C)Oc2ccc(NS(=O)(=O)c3cccs3)cc2C1=O,inactive,inactive,inactive,
O=C(N[C@H]1CC[C@H](CCn2cc(-c3ccccn3)nn2)O[C@H]1CO)c1ccc(F)cc1,inactive,inactive,,
O=C(NCCN1CCCCC1)[C@H]1N[C@H]2c3ccc(-c4ccncc4)c(=O)n3C[C@H]2[C@@H]1CO,inactive,inactive,inactive,
C[C@H]1CN([C@@H](C)CO)C(=O)c2cccc(NS(=O)(=O)c3ccc(Cl)cc3)c2O[C@@H]1CN(C)CC1CC1,inactive,inactive,inactive,
Cc1ccc(CSc2ncnc3c2cnn3-c2ccc(C)cc2)cc1,inactive,inactive,,
C[C@H](CO)N1C[C@H](C)[C@H](CN(C)Cc2ccc(-c3ccccc3)cc2)Oc2c(NC(=O)c3ccncc3)cccc2C1=O,inactive,inactive,,
O=C(CC1CC1)N1[C@@H]2CN(S(=O)(=O)c3ccccc3)c3ccccc3[C@@H]2[C@@H]1CO,inactive,,inactive,
CCC(=O)N(C)C[C@@H]1Oc2cc(C#CC(C)(C)O)ccc2S(=O)(=O)N([C@H](C)CO)C[C@H]1C,inactive,inactive,inactive,
C[C@H](CO)N1C[C@H](C)[C@@H](CN(C)CC2CCOCC2)Oc2ncc(C#Cc3ccc(F)cc3)cc2C1=O,inactive,inactive,inactive,
CNC[C@@H]1OCCCC[C@@H](C)Oc2ccc(NC(=O)Nc3ccc4c(c3)OCO4)cc2C(=O)N([C@H](C)CO)C[C@@H]1C,inactive,inactive,inactive,
Cc1ccc(S(=O)(=O)N2CC[C@@H]3[C@H](CO)Nc4ccc(-c5ccccc5F)cc4[C@@H]32)cc1,,inactive,inactive,inactive
